This note sets out measurements from PubChem BioAssay (NCATS).

Records with an inconclusive call do not appear. A call without a number means that no potency is given here. The source made the active and inactive calls. Unless noted, the call rests on the fitted dose curve; in most records, active means well fitted curve in the direction sought with a large enough effect; inconclusive means small, poorly fitted or top-dose-only effect, or another doubt; inactive means no such curve, though single readings can be large; an effect the other way counts as inactive or inconclusive.

Test [1] can be described thus: Primary redox qHTS assay for identification of artifact compounds. (AID 1845223). A digest of the protocol:
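Redox-cycling detection via DTT (250 uM final) oxidation coupled to Amplex Red (25 uM)/HRP (250 mU/mL) in HBSS. 15 min preincubation plus 30 min after DTT, room temperature. Ex/Em 525/598 nm; 4-parameter Hill fit against DMSO and 10 uM DA3003.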
Background: Quantitative high-throughput screening tests each substance at several concentrations.

Test [2] concerns the target Cytochrome P450 2D6 (Homo sapiens) (UniProt P10635). Put plainly: Cytochrome P450 family 2 subfamily D member 6 (CYP2D6) small molecule antagonists: luciferase biochemical (cell-free) qHTS assay (AID 1645840; active means well fitted curve in the direction sought with a large enough effect in the repeat runs; an effect the other way counts as inactive or inconclusive; further: potency means the concentration at half of the fitted maximal effect; nearly all actives have a fitted effect of over 55% in size). Summed up: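 P450-Glo CYP2D6 system: proluciferin substrate converted by enzyme to luciferin, read by luminescence proportional to activity. Enzyme-substrate mix with compound 10 min at room temperature, then NADPH regeneration 1 h before detection reagent.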

For test [3], the target named is Cytochrome P450 2C9 (Homo sapiens) (UniProt P11712). Put plainly: Cytochrome P450 family 2 subfamily C member 9 (CYP2C9) small molecule antagonists: luciferase biochemical (cell-free) qHTS assay (AID 1645842; active means well fitted curve in the direction sought with a large enough effect in the repeat runs; an effect the other way counts as inactive or inconclusive; further: potency means the concentration at half of the fitted maximal effect; nearly all actives have a fitted effect of over 55% in size). Summed up:
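P450-Glo CYP2C9 system: proluciferin substrate with enzyme in mix containing 0.4% BSA, 10 min at room temperature, then NADPH regeneration solution added and incubated 1 h at 37C. Detection reagent stopped reaction; luminescence read after 20 min as RLU.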

Test [4] can be described thus: Primary qHTS for small molecule stabilizers of the endoplasmic reticulum resident proteome: Secreted ER Calcium Modulated Protein (SERCaMP) assay (AID 1508630). A digest of the protocol: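 The SH-SY5Y reporter protocol was run at 3 concentrations up to 38.3 uM (primary) or 11 concentrations (follow-up): 16 h compound, 100 nM thapsigargin for 4 h, then extracellular luciferase luminescence.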

Test [5] concerns the target Cytochrome P450 3A4 (Homo sapiens) (UniProt P08684). Put plainly: qHTS Assay for Inhibitors and Substrates of Cytochrome P450 3A4 (AID 884). Further: series mostly up to about 57 µM; nearly all actives have a fitted effect of over 50% in size. Summed up: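 Luminescent readout of luciferin produced by CYP3A4 (20 nM) dealkylation of Luciferin-PPXE, 25 uM (its KM). NADPH-driven reaction ran 60 min at RT after 10 min compound preincubation; data scaled to 57 uM ketoconazole as 100% inhibition.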

Test [6] is described as follows: Confirmation and Secondary Assay for Modulators of Hemoglobin Beta Chain Splicing at IVS2 654 locus (AID 910).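 Further: HeLa cells stably carrying EGFP split by mutant beta-globin IVS2-654 intron; per-well total GFP intensity by laser scanning cytometry after 2-day treatment.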 Summed up:
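Readout: per-well total peak green fluorescence (488 nm ex, 500–520 nm em) from objects 5–250 µm, reflecting correct splicing of an EGFP-654 reporter. Compounds were applied for 2 days at 37 °C to overnight-plated HeLa EGFP-654 cells; controls were DMSO and 500 nM IVS2-654 PNA.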

Test [7] can be described thus: Confirmation and Secondary Assay for Modulators of Hemoglobin Beta Chain Splicing at IVS2 705 locus (AID 930).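 Further: HeLa cells stably expressing the EGFP-705 splicing reporter; GFP fluorescence per well restored by corrected splicing of the IVS2-705 intron in EGFP; series mostly up to about 46 µM.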 Summed up:
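Splice-correction reporter: EGFP cDNA split by beta-globin intron 2 bearing the 705 mutation, stably in HeLa. Compound incubation 2 days, 37C; fluorescent objects 5-250 µm summed per well.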

Test [8] deals with Ubiquitin carboxyl-terminal hydrolase 1 (Homo sapiens) (UniProt O94782). Put plainly: Inhibitors of USP1/UAF1: Pilot qHTS (AID 504865).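 Further: rhodamine fluorescence freed from ubiquitin-rhodamine substrate followed over time; top concentration of the series differs between compounds; nearly all actives have a fitted effect of over 35% in size.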 A digest of the protocol:
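In 50mM HEPES pH 7.8 containing 0.5mM EDTA, 1mM TCEP, 0.1 mg/ml BSA and 0.01% Tween-20, 1nM USP1/UAF1 is exposed to compound for 15 min, then Ub-Rho (150nM final) is added and fluorescence is read over time.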

Test [9] can be described thus: NCATS anti-infectives library activity on HEK293 viability as a counter-qHTS vs the C. elegans viability qHTS (AID 1745854). A digest of the protocol:
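Cytotoxicity counter-screen to a worm viability qHTS: CellTiter-Glo luminescence read 10 min after reagent addition. Compounds (final up to 41.7 uM, a 1:5 dilution series) incubated 24 hr at 37C with 1,500 HEK293 cells per well; digitonin control.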

Chain of Cytochrome P450 2C9 (Homo sapiens) (P11712 whole entry, looked up): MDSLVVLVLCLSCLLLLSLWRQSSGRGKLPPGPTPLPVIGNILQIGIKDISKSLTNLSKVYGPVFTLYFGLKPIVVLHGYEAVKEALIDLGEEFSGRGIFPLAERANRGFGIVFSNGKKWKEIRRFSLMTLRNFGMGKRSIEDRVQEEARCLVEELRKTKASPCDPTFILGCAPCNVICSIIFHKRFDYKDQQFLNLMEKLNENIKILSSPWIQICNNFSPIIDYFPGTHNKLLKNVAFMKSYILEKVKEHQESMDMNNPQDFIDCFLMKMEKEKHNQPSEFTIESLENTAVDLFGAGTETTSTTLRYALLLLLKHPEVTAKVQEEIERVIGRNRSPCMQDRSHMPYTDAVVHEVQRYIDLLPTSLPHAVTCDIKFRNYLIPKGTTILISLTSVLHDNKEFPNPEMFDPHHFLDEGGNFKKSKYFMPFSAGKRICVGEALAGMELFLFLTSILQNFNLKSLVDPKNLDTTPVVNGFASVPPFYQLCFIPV
Chain of Ubiquitin carboxyl-terminal hydrolase 1 (Homo sapiens) (O94782 whole entry, looked up): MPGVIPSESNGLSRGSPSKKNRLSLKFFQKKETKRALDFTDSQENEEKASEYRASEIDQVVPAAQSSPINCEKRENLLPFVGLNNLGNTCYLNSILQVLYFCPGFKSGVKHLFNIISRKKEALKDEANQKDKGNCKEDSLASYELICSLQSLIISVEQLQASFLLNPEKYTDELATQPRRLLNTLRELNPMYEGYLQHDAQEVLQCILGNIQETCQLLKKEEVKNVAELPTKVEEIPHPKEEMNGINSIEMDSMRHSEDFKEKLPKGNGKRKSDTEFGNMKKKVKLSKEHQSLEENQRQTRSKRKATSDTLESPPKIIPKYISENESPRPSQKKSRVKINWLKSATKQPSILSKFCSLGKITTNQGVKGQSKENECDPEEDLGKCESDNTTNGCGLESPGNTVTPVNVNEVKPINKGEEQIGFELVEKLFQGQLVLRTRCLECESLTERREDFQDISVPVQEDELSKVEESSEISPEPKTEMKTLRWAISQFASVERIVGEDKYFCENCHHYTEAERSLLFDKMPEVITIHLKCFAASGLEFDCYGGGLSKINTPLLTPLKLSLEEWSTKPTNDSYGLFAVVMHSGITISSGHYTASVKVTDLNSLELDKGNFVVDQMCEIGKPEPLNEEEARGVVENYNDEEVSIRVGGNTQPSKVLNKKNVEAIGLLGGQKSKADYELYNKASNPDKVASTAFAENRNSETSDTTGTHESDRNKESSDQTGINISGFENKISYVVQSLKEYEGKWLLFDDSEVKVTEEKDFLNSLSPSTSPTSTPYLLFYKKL
Chain of Cytochrome P450 3A4 (Homo sapiens) (P08684 whole entry, looked up): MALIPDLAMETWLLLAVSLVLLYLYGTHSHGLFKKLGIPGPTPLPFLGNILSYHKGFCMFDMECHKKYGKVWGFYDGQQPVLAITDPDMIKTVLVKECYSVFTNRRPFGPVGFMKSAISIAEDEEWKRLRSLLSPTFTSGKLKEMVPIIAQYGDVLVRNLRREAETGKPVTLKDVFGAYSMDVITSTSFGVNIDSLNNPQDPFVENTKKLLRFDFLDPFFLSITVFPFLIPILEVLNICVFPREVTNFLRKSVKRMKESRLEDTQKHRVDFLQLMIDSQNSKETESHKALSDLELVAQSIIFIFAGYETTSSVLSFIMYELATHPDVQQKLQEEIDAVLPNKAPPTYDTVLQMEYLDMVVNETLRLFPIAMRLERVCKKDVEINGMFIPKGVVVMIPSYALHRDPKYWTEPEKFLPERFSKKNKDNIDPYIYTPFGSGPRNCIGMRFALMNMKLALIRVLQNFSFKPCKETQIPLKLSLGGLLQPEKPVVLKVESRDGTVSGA
Chain of Cytochrome P450 2D6 (Homo sapiens) (P10635 whole entry, looked up): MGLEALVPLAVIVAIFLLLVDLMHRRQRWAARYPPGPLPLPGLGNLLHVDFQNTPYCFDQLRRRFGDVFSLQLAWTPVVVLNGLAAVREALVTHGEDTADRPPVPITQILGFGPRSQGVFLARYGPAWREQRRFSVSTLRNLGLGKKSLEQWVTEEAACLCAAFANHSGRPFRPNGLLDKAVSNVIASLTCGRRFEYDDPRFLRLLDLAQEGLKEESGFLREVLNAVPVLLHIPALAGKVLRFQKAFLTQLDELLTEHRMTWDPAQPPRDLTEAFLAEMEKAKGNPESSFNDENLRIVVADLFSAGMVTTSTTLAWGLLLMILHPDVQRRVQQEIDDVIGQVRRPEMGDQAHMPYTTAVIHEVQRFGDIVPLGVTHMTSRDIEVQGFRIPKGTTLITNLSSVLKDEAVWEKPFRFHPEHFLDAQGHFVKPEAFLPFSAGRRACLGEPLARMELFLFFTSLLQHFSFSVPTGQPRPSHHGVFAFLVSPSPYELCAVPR

Regarding `C/C=C/C[C@@H](C)[C@@H](O)[C@H]1C(=O)N[C@@H](CC)C(=O)N(C)CC(=O)N(C)[C@@H](CC(C)C)C(=O)N[C@@H](C(C)C)C(=O)N(C)[C@@H](CC(C)C)C(=O)N[C@@H](C)C(=O)N[C@H](C)C(=O)N(C)[C@@H](CC(C)C)C(=O)N(C)[C@@H](CC(C)C)C(=O)N(C)[C@H](C(C)C)C(=O)N1C`, the Potency entry in test [1] was “inactive”. Take `Cc1ccc(Nc2nnc(-c3ccc(C)c(S(=O)(=O)NCc4nc5ccccc5[nH]4)c3)c3ccccc23)cc1`: the figures for the Potency in test [2] and in test [3] were 6.01 µM (active) and 5.35 µM (active), respectively. On to `C=C1c2c(Cl)ccc(O)c2C(O)=C2C(=O)[C@]3(O)C(O)=C(C(N)=O)C(=O)[C@@H](N(C)C)[C@@H]3[C@@H](O)C12` (some centres undefined), for which the Potency result in [4] is “inactive”. `COc1cc(/C=C/C(=O)O)ccc1O`: the Potency result in test [5] and in test [8] was “inactive” in each case. In addition, the result in [6] and in test [7] was inactive. Turning to `COc1c(O)cc2oc(-c3ccccc3)cc(=O)c2c1O`, the result in [9] was inactive.
